According to PMC5540273 (PLoS ONE, 2017):

Tests used:
Conditions in all cases: concentration: 1 μM, replicates: in singlicate; n = 1
MYLK4 = tested on: MYLK4
MYLK = tested on: MYLK
MYO3A = tested on: MYO3A
MYO3B = tested on: MYO3B
NDR1 = tested on: T1, NDR1
T1 construct: gene STK38

NDR2 = tested on: NDR2
NEK10 = tested on: NEK10
NEK11 = tested on: NEK11
NEK1 = tested on: NEK1
NEK2 = tested on: NEK2
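Note: KINOMEscan kinase panel screen.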

Compound | %Inh (MYLK4) [%] | %Inh (MYLK) [%] | %Inh (MYO3A) [%] | %Inh (MYO3B) [%] | %Inh (NDR1) [%] | %Inh (NDR2) [%] | %Inh (NEK10) [%] | %Inh (NEK11) [%] | %Inh (NEK1) [%] | %Inh (NEK2) [%]
Nc1nccc2scc(-c3ccc4c(c3)CCN4C(=O)Cc3cc(F)ccc3F)c12 [GSK2587663] | 0 | 24 | 0 | 0 | 0 | 0 | 12 | 9 | 0 | 7
Cc1cc(N2CCC(NS(=O)(=O)c3ccc(F)cc3)CC2)nc(Nc2cccc(C#N)c2)n1.O=C(O)C(F)(F)F [GSK1653537] | 0 | 0 | 0 | 0 | 0 | 0 | 1 | 0 | 55 | 0
CN1c2ccc(-c3ccc(C(=O)NCCO)cc3)cc2-c2[nH]ncc2S1(=O)=O | 0 | 87 | 6 | 0 | 26 | 0 | 0 | 0 | 8 | 6
O=C(CCO)NCCn1ccc2ncnc(Nc3ccc(Oc4cccc(C(F)(F)F)c4)c(Cl)c3)c21 | 6 | 0 | 0 | 3 | 20 | 0 | 0 | 0 | 0 | 0
